For nine molecules, composite z-score and z-score results are on record in PubChem BioAssay.

Activity calls are given as the source filed them.

A short description of experiment [1]: small molecules captured by biotinylated probe aFSTL3 – biochemical, small-molecule microarray, fluorescence 635/667, stem cell growth factor project, primary screen (AID 1064).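 Also: measures binding of the biotinylated anti-FSTL3 antibody to printed compounds.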 The conditions noted are these: higher = more signal.
Experiment [2] in a line: binders from COS7 lysate, DM2A8 probe, primary screen, torsin A project, cell lysate, small-molecule microarray, fluorescence 635/667 (AID 1065). The conditions noted are these: higher = more signal, COS7 lysate expressing mutant human TOR1A.
A short description of experiment [3]: small molecules captured by biotinylated probe aFGF2 – biochemical, small-molecule microarray, fluorescence 635/667, stem cell growth factor project, primary screen (AID 1067).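 Also: measures binding of biotinylated aFGF2 protein to printed compounds on slides; z-score merges feature fluorescence and signal-to-noise across triplicate slides.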 The conditions noted are these: higher = more signal.
Experiment [4] is described as follows: small molecules captured by biotinylated probe aFGF10 – biochemical, small-molecule microarray, fluorescence 635/667, stem cell growth factor project, primary screen (AID 1071).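 Also: score merges 667 nm spot intensity and signal to noise from triplicate slides.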 Particulars: higher = more signal.
The target in experiment [5] is Neurogenic locus notch homolog protein 2 (Homo sapiens) (UniProt Q04721). Nature of the experiment: small molecules binding Notch2 protein – biochemical, small-molecule microarray, 635 nm fluorescence, stem cell growth factors, primary screen (AID 1073). Particulars: higher = more signal.
Chain of Neurogenic locus notch homolog protein 2 (Homo sapiens) (Q04721 whole entry, looked up, canonical isoform): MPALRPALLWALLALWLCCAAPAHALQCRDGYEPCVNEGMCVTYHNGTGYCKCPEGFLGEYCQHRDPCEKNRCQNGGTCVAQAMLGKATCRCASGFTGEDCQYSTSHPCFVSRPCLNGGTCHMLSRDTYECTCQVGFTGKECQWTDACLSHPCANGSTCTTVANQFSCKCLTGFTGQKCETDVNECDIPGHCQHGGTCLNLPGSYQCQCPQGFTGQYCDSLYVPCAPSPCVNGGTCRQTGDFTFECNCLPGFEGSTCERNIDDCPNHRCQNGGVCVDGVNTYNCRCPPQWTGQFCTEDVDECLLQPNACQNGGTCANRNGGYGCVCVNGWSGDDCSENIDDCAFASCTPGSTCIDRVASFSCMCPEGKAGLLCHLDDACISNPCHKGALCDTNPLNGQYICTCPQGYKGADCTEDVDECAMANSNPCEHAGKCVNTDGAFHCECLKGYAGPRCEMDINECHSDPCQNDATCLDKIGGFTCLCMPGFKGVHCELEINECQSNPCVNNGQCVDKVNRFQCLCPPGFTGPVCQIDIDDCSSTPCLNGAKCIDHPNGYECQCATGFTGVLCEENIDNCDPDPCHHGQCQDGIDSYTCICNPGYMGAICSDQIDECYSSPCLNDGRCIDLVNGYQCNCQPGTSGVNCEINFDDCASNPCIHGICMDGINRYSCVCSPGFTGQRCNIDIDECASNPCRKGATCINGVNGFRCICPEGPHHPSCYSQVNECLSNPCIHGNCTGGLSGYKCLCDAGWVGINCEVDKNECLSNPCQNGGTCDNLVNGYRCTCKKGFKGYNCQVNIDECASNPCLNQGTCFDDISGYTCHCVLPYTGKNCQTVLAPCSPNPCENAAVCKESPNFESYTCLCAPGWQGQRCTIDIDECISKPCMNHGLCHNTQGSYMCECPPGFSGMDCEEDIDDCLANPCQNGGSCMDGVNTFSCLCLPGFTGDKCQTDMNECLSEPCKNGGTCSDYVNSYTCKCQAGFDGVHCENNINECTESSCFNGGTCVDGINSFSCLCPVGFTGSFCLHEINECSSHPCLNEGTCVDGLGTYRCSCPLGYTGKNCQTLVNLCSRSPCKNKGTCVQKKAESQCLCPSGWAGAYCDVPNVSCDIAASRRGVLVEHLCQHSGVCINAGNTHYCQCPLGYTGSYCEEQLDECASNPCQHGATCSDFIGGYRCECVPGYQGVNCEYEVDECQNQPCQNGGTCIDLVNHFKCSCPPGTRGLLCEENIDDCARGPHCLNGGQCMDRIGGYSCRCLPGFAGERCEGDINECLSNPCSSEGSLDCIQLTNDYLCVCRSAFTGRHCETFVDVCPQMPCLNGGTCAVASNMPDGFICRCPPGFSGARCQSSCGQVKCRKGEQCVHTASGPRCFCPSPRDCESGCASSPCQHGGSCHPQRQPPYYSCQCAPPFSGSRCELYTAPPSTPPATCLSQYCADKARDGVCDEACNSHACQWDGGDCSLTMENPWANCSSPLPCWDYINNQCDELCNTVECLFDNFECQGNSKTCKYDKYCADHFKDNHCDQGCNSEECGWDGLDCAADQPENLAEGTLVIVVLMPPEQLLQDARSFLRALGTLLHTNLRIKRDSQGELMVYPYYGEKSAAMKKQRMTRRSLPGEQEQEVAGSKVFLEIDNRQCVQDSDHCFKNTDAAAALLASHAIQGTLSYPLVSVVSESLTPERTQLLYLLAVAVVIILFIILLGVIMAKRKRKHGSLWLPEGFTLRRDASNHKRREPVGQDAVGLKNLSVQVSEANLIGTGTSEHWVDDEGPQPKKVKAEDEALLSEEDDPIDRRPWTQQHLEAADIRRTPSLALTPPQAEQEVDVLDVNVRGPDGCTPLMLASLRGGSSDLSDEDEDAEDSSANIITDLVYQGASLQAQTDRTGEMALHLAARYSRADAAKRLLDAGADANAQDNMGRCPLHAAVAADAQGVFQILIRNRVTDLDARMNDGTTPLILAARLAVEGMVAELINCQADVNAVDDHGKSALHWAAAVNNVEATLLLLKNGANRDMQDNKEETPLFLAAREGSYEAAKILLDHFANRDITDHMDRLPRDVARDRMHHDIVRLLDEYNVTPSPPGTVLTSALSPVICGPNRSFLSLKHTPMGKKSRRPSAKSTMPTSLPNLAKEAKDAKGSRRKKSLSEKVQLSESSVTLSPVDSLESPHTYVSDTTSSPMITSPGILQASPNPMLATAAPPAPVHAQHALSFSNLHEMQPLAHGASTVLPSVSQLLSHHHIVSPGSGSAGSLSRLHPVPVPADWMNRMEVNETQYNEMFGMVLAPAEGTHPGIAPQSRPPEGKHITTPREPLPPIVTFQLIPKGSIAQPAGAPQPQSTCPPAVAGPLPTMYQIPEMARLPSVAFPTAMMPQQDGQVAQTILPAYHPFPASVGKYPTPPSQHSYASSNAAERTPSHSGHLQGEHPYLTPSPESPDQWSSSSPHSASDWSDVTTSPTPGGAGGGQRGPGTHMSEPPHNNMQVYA
The target in experiment [6] is Pro-neuregulin-1, membrane-bound isoform (Homo sapiens) (UniProt Q02297). The experiment can be described thus: small molecules binding neuregulin-1 protein – biochemical, small-molecule microarray, fluorescence 635/667, psychiatric disease protein project, primary screen (AID 1075).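 Also: score combines 667 nm spot fluorescence with signal to noise.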 Particulars: NRG1 binding, 635 nm fluorescence, higher = more signal.
Chain of Pro-neuregulin-1, membrane-bound isoform (Homo sapiens) (Q02297 whole entry, looked up, the tested form may be a part, canonical isoform): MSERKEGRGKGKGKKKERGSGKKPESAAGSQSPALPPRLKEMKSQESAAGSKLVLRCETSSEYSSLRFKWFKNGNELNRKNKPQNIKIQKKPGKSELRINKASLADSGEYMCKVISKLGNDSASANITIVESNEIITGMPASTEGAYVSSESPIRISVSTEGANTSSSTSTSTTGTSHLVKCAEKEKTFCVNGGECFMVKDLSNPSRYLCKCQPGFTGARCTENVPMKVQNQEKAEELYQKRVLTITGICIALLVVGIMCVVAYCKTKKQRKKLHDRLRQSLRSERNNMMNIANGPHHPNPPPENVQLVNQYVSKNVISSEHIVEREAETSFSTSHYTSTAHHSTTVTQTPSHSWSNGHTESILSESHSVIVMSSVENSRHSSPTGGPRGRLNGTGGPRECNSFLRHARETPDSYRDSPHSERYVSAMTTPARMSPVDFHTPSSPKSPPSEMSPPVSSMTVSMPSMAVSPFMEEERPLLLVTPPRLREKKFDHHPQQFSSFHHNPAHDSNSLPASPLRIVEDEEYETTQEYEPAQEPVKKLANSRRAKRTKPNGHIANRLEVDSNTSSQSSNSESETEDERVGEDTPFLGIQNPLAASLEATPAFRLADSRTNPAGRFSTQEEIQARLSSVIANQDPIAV
Experiment [7] concerns Neuregulin-1 EGF-like domain. Nature of the experiment: small molecules binding NRG1 EGF domain – biochemical, small-molecule microarray, 635 nm fluorescence, primary screen (AID 1081).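 Also: binding of the protein to compounds printed on small-molecule microarray slides.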 The conditions noted are these: higher = more signal.
Experiment [8] is described as follows: FRG1 expression reporter modulators in myotubes – cell-based, C2C12 myotubes, firefly/Renilla luciferase, luminescence, FRG1 inhibition for FSHD, primary screen (AID 1084). The conditions noted are these: FRG1 promoter luciferase, higher = more signal, called active from +8 up or from −8 down.
Experiment [9] is described as follows: small molecules captured by biotinylated probe aFST – biochemical, small-molecule microarray, fluorescence 635/667, stem cell growth factor project, primary screen (AID 1086).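 Also: score merges 667 nm fluorescence with signal-to-noise of each printed compound spot.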 Particulars: higher = more signal.
A short description of experiment [10]: binders of probe aHhip on microarray, primary screen, stem cell growth factor project, biochemical, small-molecule microarray, fluorescence 635/667 (AID 1087).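 Also: score merges spot fluorescence at 667nm with spot signal to noise ratio.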 Particulars: higher = more signal.
The subject of experiment [11] is PRMT1 (protein arginine N-methyltransferase 1). The experiment can be described thus: small molecules binding arginine methyltransferase PRMT1 – biochemical, small-molecule microarray, 635 nm fluorescence, primary screen (AID 1088).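 Also: binding of Prmt1 protein to compounds spotted on small-molecule microarray slides.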 The conditions noted are these: higher = more signal.
Experiment [12] is described as follows: growth effects on S. cerevisiae YJM789 – YJM789 clinical isolate, OD600, 24 h, basal, primary screen (AID 1089).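 Also: growth of clinical yeast isolate S. cerevisiae YJM 789 seeded 1000 cells per well; test concentration not given here.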 The conditions noted are these: higher = more signal, called active from +8 up or from −8 down.
Experiment [13] can be described thus: S. pombe growth modifiers, basal conditions – strain 972, OD600, 24 h, no modulator, primary screen (AID 1090).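 Also: basal condition with compound alone and no growth modifier present; test concentration not given here.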 Particulars: S. pombe 972 growth, higher = more signal, called active from +8 up or from −8 down.
A short description of experiment [14]: budding yeast growth modifiers under rapamycin – strain BY4716, OD600, 96 h, primary screen (AID 1091). Also: test concentration not given here. Particulars: S. cerevisiae BY4716 + rapamycin, higher = more signal, called active from +8 up or from −8 down.
Experiment [15] addresses Torsin-1A-interacting protein 2 (Homo sapiens) (UniProt Q8NFQ8). Nature of the experiment: small molecules binding lysate-expressed LULL1 – cell lysate, human LULL1 lysate, 635/667 nm fluorescence, primary screen (AID 1092).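 Also: probe is lysate of COS7 cells overexpressing human LULL1; score merges per-feature 667 nm fluorescence with signal-to-noise.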 The conditions noted are these: small-molecule microarray, hLULL1 lysate binding, 635 nm fluorescence; higher = more signal.
A short description of experiment [16]: optical density change of DRC41 E. coli – strain DRC41, OD650, 24 h, E. coli filamentation project, primary screen (AID 1093).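 Also: MC1000 strain lacking acrAB efflux and sulA so SOS filamentation is blocked; test concentration not given here.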 The conditions noted are these: E. coli DRC41 growth, higher = more signal, called active from +8 up or from −8 down.
The nature of experiment [17]: probe aLefty2 binding to arrayed compounds – biochemical, biotinylated probe, 635/667 nm fluorescence, primary screen (AID 1094).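 Also: score merges spot fluorescence near 667 nm with spot signal-to-noise ratio.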 Particulars: small-molecule microarray, higher = more signal.
The subject of experiment [18] is Noggin (protein binding on small-molecule microarray). Nature of the experiment: small molecules binding Noggin protein – biochemical, 635/667 nm fluorescence, primary screen (AID 1095).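 Also: score merges 667 nm feature fluorescence with signal to noise over triplicate slides.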 Particulars: 635 nm fluorescence, higher = more signal.
In experiment [19] the target is Neurogenic locus notch homolog protein 3 (Homo sapiens) (UniProt Q9UM47). The experiment can be described thus: small molecules binding NOTCH3 protein – biochemical, 635/667 nm fluorescence, primary screen (AID 1096). The conditions noted are these: small-molecule microarray, 635 nm fluorescence, higher = more signal.
Experiment [20] can be described thus: probe aEGFR binding to arrayed compounds – biochemical, biotinylated probe, 635/667 nm fluorescence, primary screen (AID 1097).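 Also: probe is a biotinylated anti-EGFR antibody binding compounds printed on slides; score combines fluorescence near 667 nm and signal to noise of each spot.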 The conditions noted are these: small-molecule microarray, higher = more signal.

Chain of Torsin-1A-interacting protein 2 (Homo sapiens) (Q8NFQ8 whole entry, looked up): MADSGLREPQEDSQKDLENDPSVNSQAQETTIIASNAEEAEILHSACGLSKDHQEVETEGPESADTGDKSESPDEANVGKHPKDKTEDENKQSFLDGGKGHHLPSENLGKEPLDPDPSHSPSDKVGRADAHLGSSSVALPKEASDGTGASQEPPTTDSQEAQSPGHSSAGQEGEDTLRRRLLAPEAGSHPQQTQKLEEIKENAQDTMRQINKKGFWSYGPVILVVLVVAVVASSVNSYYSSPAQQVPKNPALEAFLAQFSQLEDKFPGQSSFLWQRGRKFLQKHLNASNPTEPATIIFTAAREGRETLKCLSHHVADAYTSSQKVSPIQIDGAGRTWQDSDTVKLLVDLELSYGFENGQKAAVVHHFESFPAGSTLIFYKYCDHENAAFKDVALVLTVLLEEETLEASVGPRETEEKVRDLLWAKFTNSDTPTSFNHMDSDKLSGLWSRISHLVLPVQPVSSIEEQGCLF

Turning to `O=C1C[C@@H](O)[C@@H](O)[C@@H]2[C@@H]3C(=O)N(c4ccc(F)cc4F)C(=O)[C@@H]3CC[C@@H]12`, the composite z-score in [1] is -0.416; in experiment [2], 0.267; in experiment [3], -0.122; in experiment [4], 0.315; in [5] it was 0.627; in experiment [6], 0.0489. Further, the composite z-score in experiment [7] is 0.823; in experiment [9] it was 0.153; in experiment [10] it was 0.144; in [11], 0.306; in [15] it was 0.662; in [17], 0.0424. The composite z-score in [18] was 0.438; in [19], 0.65; in experiment [20] it was -0.109. Also, the z-score was 0.25 (inactive) in experiment [8]; -0.168 (inactive) in experiment [12]; -0.413 (inactive) in [13]; -0.0694 (inactive) in experiment [14]; 0.315 (inactive) in [16].

Turning to `CCOc1ccc(N2C(=O)/C(=C/C=C/c3ccccc3OC)S(=O)(=O)C2c2cccc([N+](=O)[O-])c2)cc1` (stereo not given), the composite z-score in [1] was -0.0317; in experiment [2] it was 0.232; in experiment [3] it was -0.0906; in [4] it was 0.281; in experiment [5] it was 0.344; in [6], 0.903. Moreover, the composite z-score in experiment [7] is -0.142; in [9], 0.323; in experiment [10] it was -0.515; in experiment [11] it was -0.167; in experiment [15], 0.236; in [17] it was -0.0342. In addition, the composite z-score is 0.39 in experiment [18], 0.638 in experiment [19] and -0.103 in experiment [20]. Besides, the z-score is -1.75 (inactive) in experiment [8]; -3.8 (inactive) in [12]; -3.13 (inactive) in [13]; 0.648 (inactive) in experiment [14]; 0.841 (inactive) in [16].

Turning to `CO[C@H]1O[C@H](CO)[C@@H](OC(=O)Nc2ccc(C#N)cc2)[C@H](OC(=O)c2cc3ccccc3[nH]2)[C@H]1OC(=O)c1cc2ccccc2[nH]1`, the composite z-score stood at 0.0407 in experiment [1]; 1.3 in experiment [2]; 0.062 in [3]; 1.16 in experiment [4]; 1.04 in [5]; 1.75 in experiment [6]. Also, the composite z-score in [7] is 1.24; in [9], 0.462; in [10] it was -0.0645; in experiment [11] it was 1.3; in experiment [15], 1.77; in [17], 0.0261. Also, the composite z-score was 1.02 in [18], 0.695 in experiment [19] and -0.0238 in [20]. The z-score in experiment [8] is -1.79 (inactive); in experiment [12] it was -2.49 (inactive); in [13], -1.17 (inactive); in [14], 0.507 (inactive); in experiment [16], 3.01 (inactive).

Take `CC(=O)OC[C@H]1O[C@H](C#CCCCc2ccccc2)C=C[C@@H]1OC(C)=O`: the composite z-score was -0.0129 in experiment [1]; 0.105 in experiment [2]; -0.083 in [3]; 0.73 in experiment [4]; 0.2 in experiment [5]; 0.505 in experiment [6]. In addition, the composite z-score in experiment [7] was 0.765; in [9] it was -0.206; in experiment [10], 0.351; in experiment [11], 0.351; in experiment [15], 1.01; in experiment [17], -0.239. In addition, the composite z-score was 0.66 in experiment [18], 0.389 in [19] and -0.0703 in [20]. The z-score is -0.13 (inactive) in [8]; 0.458 (inactive) in [12]; -19.5 (active) in experiment [13]; -0.967 (inactive) in experiment [14]; 0.0065 (inactive) in experiment [16].

`CC(C)NC(=O)[C@@H]1c2ccccc2C(=O)N(CC23CC4CC(CC(C4)C2)C3)[C@H]1c1ccc(CO)cc1`: the composite z-score in experiment [1] was -0.438; in experiment [2] it was -0.0125; in experiment [3], -0.0277; in [4], 0.0767; in experiment [5], 1.38; in experiment [6] it was 0.93. Besides, the composite z-score is 1.27 in experiment [7]; 0.839 in experiment [9]; -0.434 in [10]; 1.57 in experiment [11]; 2.68 in experiment [15]; -0.143 in experiment [17]. Also, the composite z-score worked out at 0.701 in [18], 1.04 in [19] and 0.0633 in [20]. Besides, the z-score in [8] was -3.34 (inactive); in experiment [12] it was -1.44 (inactive); in experiment [13], -1.81 (inactive); in [14] it was -0.241 (inactive); in experiment [16] it was 1.43 (inactive).

For `C=C(COC)/C(=C/C[C@H](OC(=O)c1ccncc1)c1ccc(CO)o1)c1cc(C(=O)OC)ccc1OC`, the composite z-score is -0.393 in [1]; 0.649 in experiment [2]; 0.0026 in experiment [3]; 0.905 in experiment [4]; 0.614 in experiment [5]; 0.407 in experiment [6]. Further, the composite z-score in [7] is 0.716; in experiment [9], 0.404; in experiment [10] it was -0.123; in experiment [11] it was 1.55; in experiment [15], 1.84; in experiment [17] it was 0.0421. Besides, the composite z-score in experiment [18] is 0.834; in experiment [19] it was 1.12; in experiment [20] it was -0.112. Also, the z-score was 0.0676 (inactive) in experiment [8]; -0.787 (inactive) in experiment [12]; 0.132 (inactive) in [13]; -0.443 (inactive) in [14]; 0.55 (inactive) in experiment [16].

Turning to `COc1ccc(O[C@H]2C=C[C@@H](c3ccccc3)O[C@@H]2CON=C[C@@H](C)[C@H](OCc2ccccc2)C(C)C)cc1`, the composite z-score was -0.397 in [1]; -0.249 in [2]; -0.168 in experiment [3]; -0.773 in experiment [4]; -0.936 in experiment [5]; -0.744 in [6]. Also, the composite z-score was -0.921 in [7]; -0.623 in experiment [9]; -0.602 in experiment [10]; -0.28 in experiment [11]; -1.14 in [15]; -0.235 in experiment [17]. Moreover, the composite z-score in experiment [18] is -0.347; in experiment [19], -1.27; in experiment [20], -0.241. The z-score in experiment [8] is -1.01 (inactive); in experiment [12], 0.706 (inactive); in experiment [13], -0.564 (inactive); in experiment [14] it was 0.314 (inactive); in experiment [16], -0.349 (inactive).

`CC(=O)OC[C@H]1O[C@H](CC=NOC[C@@H](C)[C@H](OCc2ccccc2)C(C)C)C=C[C@@H]1OC(C)=O`: the composite z-score is -0.0055 in experiment [1]; -0.141 in experiment [2]; -0.087 in experiment [3]; 0.0055 in experiment [4]; -0.0224 in [5]; -0.254 in experiment [6]. Further, the composite z-score in experiment [7] is -0.712; in experiment [9], -0.341; in experiment [10], -0.0645; in experiment [11] it was 0.7; in experiment [15] it was -0.299; in experiment [17], -0.0345. The composite z-score in [18] was 0.259; in experiment [19], -0.14; in experiment [20] it was -0.0873. Further, the z-score is 0.183 (inactive) in experiment [8]; -0.523 (inactive) in [12]; -0.0269 (inactive) in experiment [13]; -1 (inactive) in experiment [14]; -0.186 (inactive) in experiment [16].

As for `C[C@@H]1CC[C@H]2C(=O)O[C@H](COc3ccc(C(C)(C)C)cc3)CN2[C@H]1c1ccc(Br)cc1`, the composite z-score in experiment [1] is -0.417; in [2], -0.16; in experiment [3], -0.026; in [4] it was -0.0359; in experiment [5] it was 0.111; in [6], 0.536. Further, the composite z-score in experiment [7] is -0.414; in experiment [9] it was -0.0273; in experiment [10] it was -0.0296; in experiment [11], -0.59; in experiment [15], -0.121; in experiment [17], -0.291. Moreover, the composite z-score was -0.273 in experiment [18], -0.428 in experiment [19] and -0.122 in [20]. In addition, the z-score in [8] is 0.414 (inactive); in experiment [12] it was 1.55 (inactive); in experiment [13], 0.406 (inactive); in experiment [14], 1.4 (inactive); in experiment [16] it was -0.756 (inactive).
